Source: PubChem BioAssay (NCATS)
Records with an inconclusive call do not appear. Active and inactive are the calls of the source. Calls follow the shape of the dose curve; as a rule, active = well fitted inhibition curve with a large enough effect; inconclusive = small, poorly fitted or top-dose-only effect; inactive = no such curve, though single readings can be large or run the other way.

test system: Zika virus NS2B-NS3 protease (linked construct); assay: Primary screen NINDS Rhodamine qHTS for Zika virus inhibitors (AID 1347160); settings: purified NS2B-NS3 protease, Rhodamine110 substrate fluorescence; series mostly up to 33.1 µM; activity change, negative = inhibition: at the top concentration; also: nearly all actives have a fitted effect of over 55% in size
How it was run: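 Purified linked NS2B-NS3 protease (NS2B hydrophilic domain joined to NS3 protease by flexible linker), 25 nM in 10 mM Tris-HCl pH 8.0, 0.01% Tween 20. Compounds titrated, 15 min preincubation at room temperature; 1.5 microM Rhodamine110 substrate, FITC fluorescence change over 15 min.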
% is scaled to controls: 0 for no effect and ±100 for the full control effect.

| Structure (SMILES) | activity change, negative = inhibition |
| --- | --- |
| CC1C2=CC(=O)OC2(O)CC2C1C(OC(=O)c1ccccc1)C(OC(=O)c1ccccc1)C1(O)C2(C)CCC(O)C1(C)C(=O)O (configuration not stated) | -5.07% [at 15.1 µM] (inactive) |
| C=C(C)[C@@]1(O)C[C@@]2(C)C(=CC1=O)CC[C@@H](O)[C@@H]2C | 44.3% [at 57.1 µM] (inactive) |
| COC(=O)C1(O)C(OC(C)=O)CCC2C3(CC(c4ccoc4)OC3=O)C(C)=CCC21C(=O)OC (configuration not stated) | -10.6% (inactive) |
| COc1ccc(O[C@@H]2O[C@H](CO)[C@@H](O)[C@H](O)[C@H]2O)cc1OC | 31% (inactive) |
| CC1=C2C[C@@]3(C)C(CCC[C@@H]3C)C(O)C2(O)OC1=O (some centres not stated) | -2.69% [at 57.1 µM] (inactive) |
| COc1cc(C(CO)CO[C@@H]2O[C@H](CO)[C@@H](O)[C@H](O)[C@H]2O)ccc1O (some centres not stated) | -5.14% (inactive) |
| C/C=C/C(=O)OC1/C=C/C(O)C(OC(C)=O)CCC(=O)OC1C (configuration not stated) | -2.24% (inactive) |
| COc1cc(C(CO)C(OC2OC(CO)C(O)C(O)C2O)c2ccc(O)c(OC)c2)ccc1O (configuration not stated) | 11.7% (inactive) |
| COc1ccc(C2(O)c3ccccc3NC(=O)C2OC)cc1 (configuration not stated) | -7.43% [at 57.1 µM] (inactive) |
| CN1CCc2cc(Cl)c(O)cc2[C@@H](c2cccc3c2OCC3)C1 | 14.9% [at 57.1 µM] (inactive) |
| C[C@@H]1O[C@@H](OC2C(CO)OC(OCC3OC(OC(=O)[C@]45CCC(C)(C)CC4C4=CCC6[C@@]7(C)CC[C@@H](O)[C@](C)(C(=O)O)C7CC[C@@]6(C)[C@]4(C)CC5)C(O)C(O)C3O)C(O)C2O)[C@H](O)[C@H](O)[C@H]1O (some centres not stated) | -4.33% [at 15.1 µM] (inactive) |
| O=C(O)Cc1cn([C@@H]2OC[C@@H](O[C@@H]3O[C@H](CO)[C@@H](O)[C@H](O)[C@H]3O)[C@H](O)[C@H]2O[C@@H]2O[C@H](CO)[C@@H](O)[C@H](O)[C@H]2O)c2ccccc12 | 0.61% [at 15.1 µM] (inactive) |
